The values that follow come from PubChem BioAssay (Tox21).

Several values for one entry are separate records, joined by “and”; a condition that tells them apart may be missing. Equal entries are not always repeated. Inconclusive results are not listed. Where a call stands in place of a potency, no number is given. Activity calls are given as the source filed them. Unless noted, calls follow the shape of the dose curve; as a rule, active = well fitted curve in the direction sought with a large enough effect in the repeat runs; inconclusive = weak or mixed curves; inactive = no such curve, though single readings can be large; an effect the other way counts as inactive or inconclusive.

Sequence of Androgen receptor (Homo sapiens) (P10275 whole entry, looked up): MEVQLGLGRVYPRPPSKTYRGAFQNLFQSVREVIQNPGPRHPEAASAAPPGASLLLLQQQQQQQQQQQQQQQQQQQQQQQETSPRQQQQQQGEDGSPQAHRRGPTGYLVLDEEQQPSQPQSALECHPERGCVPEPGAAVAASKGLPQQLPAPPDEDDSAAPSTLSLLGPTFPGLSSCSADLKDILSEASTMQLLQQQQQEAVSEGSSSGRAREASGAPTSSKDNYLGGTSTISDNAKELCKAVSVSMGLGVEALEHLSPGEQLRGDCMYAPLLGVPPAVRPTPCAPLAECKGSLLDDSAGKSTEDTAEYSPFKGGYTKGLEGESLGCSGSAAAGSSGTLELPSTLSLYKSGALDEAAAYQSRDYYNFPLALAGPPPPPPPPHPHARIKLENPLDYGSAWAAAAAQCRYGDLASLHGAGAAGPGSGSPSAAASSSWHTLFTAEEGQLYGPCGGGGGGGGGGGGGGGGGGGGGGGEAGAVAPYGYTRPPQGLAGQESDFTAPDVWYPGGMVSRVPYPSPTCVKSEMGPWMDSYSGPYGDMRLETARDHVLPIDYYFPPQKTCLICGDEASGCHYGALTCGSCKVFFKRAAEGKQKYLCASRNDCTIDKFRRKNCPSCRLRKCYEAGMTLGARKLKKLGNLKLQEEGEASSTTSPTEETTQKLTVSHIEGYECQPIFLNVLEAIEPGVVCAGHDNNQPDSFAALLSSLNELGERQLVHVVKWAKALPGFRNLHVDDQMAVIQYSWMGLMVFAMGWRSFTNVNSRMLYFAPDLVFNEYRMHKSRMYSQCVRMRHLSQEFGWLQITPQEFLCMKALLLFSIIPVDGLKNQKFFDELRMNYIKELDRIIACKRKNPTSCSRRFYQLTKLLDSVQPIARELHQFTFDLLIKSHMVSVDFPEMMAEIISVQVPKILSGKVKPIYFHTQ

In one test the target is Androgen receptor (Homo sapiens) (UniProt P10275). As to the kind of experiment: qHTS assay to identify small molecule antagonists of the androgen receptor (AR) signaling pathway (AID 743035; active = well fitted inhibition curve with a large enough effect in the signal ratio in the repeat runs, not every such curve was filed as active; the % refers to the signal ratio; also: potency is read from the fitted curve at half-maximal effect). The following applies: HEK293 AR-UAS-bla, R1881-stimulated, beta-lactamase FRET, 16 h; series mostly up to 58.5 µM. Summed up:
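HEK293 cells stably carrying UAS-beta-lactamase reporter, 2,000/well, given compounds plus R1881 agonist and incubated 16 h at 37C. LiveBLAzer B/G FRET substrate then added for 2 h at room temperature before fluorescence reading.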
Background: Quantitative high-throughput screening tests each substance at several concentrations.
Take `O=C1C2(Cl)C3(Cl)C4(Cl)C(Cl)(Cl)C5(Cl)C3(Cl)C1(Cl)C5(Cl)C24Cl` (stereo not given): the Potency is 23.5 µM (active).

In the case of `CC(C)N(C(=O)CCl)c1ccccc1`, the Potency was 8.71 µM (active) and 6.92 µM (active).

Regarding `COP(=O)(OC)O/C(=C\Cl)c1cc(Cl)c(Cl)cc1Cl`, the Potency is 21.9 µM (active). On the same count and under the same terms, then `CC(C)=CC1C(C(=O)OC(C#N)c2cccc(Oc3ccccc3)c2)C1(C)C` (stereo not given), with “inactive”.

For `CCOC(=O)Cc1ccccc1`, the Potency entry is “inactive”.

Another test has the same target. As to the kind of experiment: qHTS assay to identify small molecule agonists of the androgen receptor (AR) signaling pathway (AID 743036; active = well fitted activation curve with a large enough effect in the signal ratio in the repeat runs, with a control signal flat, not every such curve was filed as active; the % refers to the signal ratio). Conditions: HEK293 AR-UAS-bla GripTite, beta-lactamase FRET ratio, 16 h; series mostly up to 62.4 µM. Summed up: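 Beta-lactamase under UAS control, stably integrated in HEK293 GripTite cells, reports receptor activation. After 16 h compound treatment, cells received FRET substrate for 2 h at room temperature before fluorescence reading.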
Regarding `CC(C)N(C(=O)CCl)c1ccccc1`, the result was inactive. The same measure, in the same setting: under `COP(=O)(OC)O/C(=C\Cl)c1cc(Cl)c(Cl)cc1Cl` stands “inactive”. Still for that read-out and setting: under `CC(C)=CC1C(C(=O)OC(C#N)c2cccc(Oc3ccccc3)c2)C1(C)C` (stereo not given) stands “inactive”; under `C[C@H]1[C@H](c2ccc(Cl)cc2)SC(=O)N1C(=O)NC1CCCCC1`, “inactive”; under `CCOC(=O)Cc1ccccc1`, “inactive”.

For a further test the target is unchanged. In words: qHTS assay to identify small molecule agonists of the androgen receptor (AR) signaling pathway using the MDA cell line (AID 743040; also: nearly all actives have a fitted effect of over 20% in size). Conditions: MDA-kb2 AR-luc cells, MMTV luciferase, 16 h, active compounds read high; series mostly up to 70.3 µM. Summed up: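 MDA-kb2 breast carcinoma cells stably carrying an MMTV-driven luciferase reporter (AR- and GR-responsive) were seeded and held 5 h at 37C, 0% CO2, then exposed to compounds in DMSO for 16 h. Luminescence was read 30 min after ONE-Glo addition.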
As for `N#CC(C#N)=NNc1cccc(Cl)c1`, the compound was called inactive. The same measure, in the same setting: then `O=C1C2(Cl)C3(Cl)C4(Cl)C(Cl)(Cl)C5(Cl)C3(Cl)C1(Cl)C5(Cl)C24Cl` (stereo not given), with “inactive”; and `CC(C)N(C(=O)CCl)c1ccccc1`, with “inactive”.

As for `COP(=O)(OC)O/C(=C\Cl)c1cc(Cl)c(Cl)cc1Cl`, the result was inactive.

Regarding `CC(C)=CC1C(C(=O)OC(C#N)c2cccc(Oc3ccccc3)c2)C1(C)C` (stereo not given), the outcome was inactive. As to `C[C@H]1[C@H](c2ccc(Cl)cc2)SC(=O)N1C(=O)NC1CCCCC1`, the compound was called inactive.

For the compound `CCOC(=O)Cc1ccccc1`, the compound was classed as inactive.

Tested on in a further test: not listed separately
As to the kind of experiment: qHTS assay to identify small molecule antagonists of the androgen receptor (AR) signaling pathway using the MDA cell line - cell viability counter screen (AID 743041; also: nearly all actives have a fitted effect of over 45% in size; also: potency is read from the fitted curve at half-maximal effect). The following applies: MDA-kb2 viability, CellTiter-Fluor, 16 h, cells co-treated with R1881 androgen agonist; series mostly up to 70.3 µM. In a few lines: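 MDA-kb2 AR-luc human breast carcinoma cells (MMTV-luciferase, AR/GR responsive) were treated with compounds plus R1881 agonist for 16 h at 37 °C. Viability was read as CellTiter-Fluor fluorescence in the same wells as the reporter assay.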
`Cc1c([N+](=O)[O-])c(C)c([N+](=O)[O-])c(C(C)(C)C)c1[N+](=O)[O-]`: the Potency entry was “inactive”.

In the case of `N#CC(C#N)=NNc1cccc(Cl)c1`, the Potency is 4.86 µM (active).

As to `Brc1ccc(Oc2ccc(Br)cc2Br)c(Br)c1`, the Potency result is “inactive”. Still for that read-out and setting: under `CCOP(=O)(Sc1ccccc1)Sc1ccccc1` stands “inactive”; under `CC(=O)[O-].CC(=O)[O-].CC(=O)[O-].[Cr+3]`, “inactive”; under `Cc1cc2c3c(c1)C(c1ccccc1)=N[C@@H](NC(=O)c1ccncc1)C(=O)N3CC2`, “inactive”. As to `COc1ccc2[nH]cc(CCN(C(C)C)C(C)C)c2c1`, the Potency entry was “inactive”.

For the compound `CCNc1nc(NC(C)C(C)C)nc(SC)n1` (stereo not given), the Potency result was “inactive”. `CCCN`: the Potency result was “inactive”.

`CC(=O)[O-].CC(=O)[O-].CC(=O)[O-].[Sb+3]`: the viability change, negative = cytotoxic was -11.1% [at 8.47 µM] (inactive). Take `Nc1cc(Cl)ccc1Cl`: the Potency result is “inactive”. Still for that read-out and setting: then `NC1CCC(CC2CCC(N)CC2)CC1` (stereo not given), with 47.7 µM (active); and `COP(=O)(OC)O/C(=C\Cl)c1cc(Cl)c(Cl)cc1Cl`, with “inactive”; and `CCCC[N+]1(C)CCCC1` (tested in a mixture with another compound), with “inactive”. On the same count and under the same terms, then `c1ccc2nc(N3CCNCC3)ccc2c1`, with “inactive”; and `CCCCN(CCCC)C(=S)[S-].CCCCN(CCCC)C(=S)[S-].[Ni+2]`, with “inactive”; and `O=C(Nc1ccc(F)cc1F)c1cccnc1Oc1cccc(C(F)(F)F)c1`, with “inactive”. Same read-out and setting: under `CC(C)=CC1C(C(=O)OC(C#N)c2cccc(Oc3ccccc3)c2)C1(C)C` (stereo not given) stands “inactive”; under `CC1(C)C(C=C(Cl)Cl)C1C(=O)OC(C#N)c1ccc(F)c(Oc2ccccc2)c1` (stereo not given), “inactive”. As to `C#CC1(O)CCCCC1`, the Potency result was “inactive”. Same read-out and setting: under `C=Cc1cccc(CCl)c1` stands “inactive”; under `CCC(C)c1cccc(C(C)CC)c1O` (stereo not given), “inactive”. Still for that read-out and setting: then `C[C@H]1[C@H](c2ccc(Cl)cc2)SC(=O)N1C(=O)NC1CCCCC1`, with “inactive”. Regarding `N#Cc1ccc(N(CC(N)=O)CC(F)(F)F)cc1C(F)(F)F`, the Potency result was “inactive”. Same read-out and setting: then `O=C(Cl)c1ccccc1F`, with “inactive”.

As for `CCOC(=O)Cc1ccccc1`, the Potency result is “inactive”. The same measure, in the same setting: under `Brc1cccc(-c2ccccc2)c1` stands “inactive”; under `CC(C)Br`, “inactive”; under `c1csc(-c2ccc(-c3cccs3)s2)c1`, “inactive”. Same read-out and setting: then `CC(=O)C(Cl)C(=O)N(C)C` (stereo not given), with “inactive”.

On to `ClC(Cl)C(Cl)(Cl)Cl`, for which the Potency result is “inactive”. On the same count and under the same terms, under `CC(C)C(Br)C(=O)NC(N)=O` (stereo not given) stands “inactive”.

The next test has as its target Androgen receptor (Homo sapiens) (UniProt P10275). As to the kind of experiment: qHTS assay to identify small molecule antagonists of the androgen receptor (AR) signaling pathway using the MDA cell line (AID 743042; also: nearly all actives have a fitted effect of over 55% in size; also: potency is read from the fitted curve at half-maximal effect). Conditions: MDA-kb2 AR-luc, MMTV luciferase, R1881 antagonist, 16 h; series mostly up to 70.3 µM. Summed up: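 MDA-kb2 cells (human breast carcinoma, stably carrying an MMTV-luciferase reporter responsive to AR and GR) were plated at 3,000 cells/well and preincubated 5 hr at 37C, then given compound plus R1881 agonist for 16 h. ONE-Glo luminescence was read.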
Turning to `N#CC(C#N)=NNc1cccc(Cl)c1`, the Potency was 1.93 µM (active).

For `O=C1C2(Cl)C3(Cl)C4(Cl)C(Cl)(Cl)C5(Cl)C3(Cl)C1(Cl)C5(Cl)C24Cl` (stereo not given), the Potency is 60.1 µM (active). On the same count and under the same terms, under `CC(C)N(C(=O)CCl)c1ccccc1` stands 30.6 µM (active) and 21.7 µM (active). On the same count and under the same terms, under `COP(=O)(OC)O/C(=C\Cl)c1cc(Cl)c(Cl)cc1Cl` stands 54.5 µM (active).

In the case of `CC(C)=CC1C(C(=O)OC(C#N)c2cccc(Oc3ccccc3)c2)C1(C)C` (stereo not given), the Potency entry is “inactive”. The same measure, in the same setting: then `CCOC(=O)Cc1ccccc1`, with “inactive”.
